This is an account of results in PubChem BioAssay (Tox21).

Molecules are shown by their SMILES. Results filed as inconclusive are left out. Where a call stands in place of a potency, no number is given. The source made the active and inactive calls. The call rests on the fitted dose curve; in most records, active means well fitted curve in the direction sought with a large enough effect in the repeat runs; inconclusive means weak or mixed curves; inactive means no such curve, though single readings can be large; an effect the other way counts as inactive or inconclusive.
Further: nearly all actives have a fitted effect of over 50% in size.
Potency means the concentration at half of the fitted maximal effect.

Cytochrome P450 1A2 (Homo sapiens), sequence (P05177 whole entry, looked up): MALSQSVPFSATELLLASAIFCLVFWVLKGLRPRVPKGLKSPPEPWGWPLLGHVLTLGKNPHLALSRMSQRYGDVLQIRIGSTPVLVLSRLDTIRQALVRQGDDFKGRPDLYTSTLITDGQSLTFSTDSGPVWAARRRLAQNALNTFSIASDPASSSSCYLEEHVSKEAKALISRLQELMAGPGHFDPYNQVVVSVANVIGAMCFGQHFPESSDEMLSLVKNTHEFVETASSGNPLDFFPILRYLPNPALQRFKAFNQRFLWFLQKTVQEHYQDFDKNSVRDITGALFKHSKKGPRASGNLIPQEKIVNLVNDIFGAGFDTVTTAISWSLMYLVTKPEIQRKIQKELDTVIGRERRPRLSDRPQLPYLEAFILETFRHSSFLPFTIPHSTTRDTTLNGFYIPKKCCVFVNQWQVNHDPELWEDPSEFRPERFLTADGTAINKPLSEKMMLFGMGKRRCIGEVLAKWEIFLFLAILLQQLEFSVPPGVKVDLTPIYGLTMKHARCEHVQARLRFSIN

The first test concerns the target Cytochrome P450 1A2 (Homo sapiens) (UniProt P05177). The experiment in a line: Cytochrome P450 Family 1 Subfamily A Member 2 (CYP1A2) small molecule antagonists: luciferase reporter qHTS assay (AID 1671199). The conditions noted are these: P450-Glo CYP1A2 enzyme, luciferin luminescence, 1 h; series mostly up to 53 µM. The gist of the method:
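Enzymatic CYP1A2 assay, human, luminescent: 10 min compound–enzyme–substrate preincubation, 1 h NADPH-dependent turnover, 20 min detection step, room temperature throughout. Reduced light indicates lower CYP1A2 activity.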
(Reporter assays use an easily measured gene product as a stand-in for the process of interest.)
In the case of `CC1=C(CC(=O)O)c2cc(F)ccc2/C1=C\c1ccc(S(C)(=O)=O)cc1`, the Potency is 17.4 µM (active).

On to `COc1ccccc1OCC(O)COC(N)=O` (stereo not drawn), for which the Potency result was “inactive”.

Take `CC1(C)C(=O)N(Cl)C(=O)N1Br`: the Potency entry is “inactive”.

On to `COc1ccc(S(=O)(=O)Nc2nnc(CC(C)C)s2)cc1`, for which the Potency result was “inactive”.

For the molecule `O=c1[nH]cnc2c1ncn2[C@@H]1O[C@H](CO)[C@@H](O)[C@H]1O`, the Potency result is “inactive”.

As to `CCOC(=O)CS`, the Potency is 65.1 µM (active).

For `CC1(O)CSC(C)(O)CS1` (stereo not drawn), the Potency was 39.9 µM (active).

Take `OCCN(CCO)c1ccccc1`: the Potency entry was “inactive”.

For the molecule `CN(CCCN1c2ccccc2CCc2ccccc21)CC(=O)c1ccc(Cl)cc1`, the Potency was 11 µM (active).

Consider `CN1C(=O)CC(c2ccccc2)C1=O` (stereo not drawn), for which the Potency result is “inactive”.

With `c1ccc(CN(CC2=NCCN2)c2ccccc2)cc1`, the Potency entry is “inactive”.

In the case of `O=C(O)c1ccccc1Nc1cc(Cl)ccc1C(=O)O`, the Potency entry is “inactive”.

In the case of `CN(C)C(=O)NC1(c2ccccc2)CCN(CCC[C@]2(c3ccc(Cl)c(Cl)c3)CCCN(C(=O)c3ccccc3)C2)CC1`, the Potency result was “inactive”.

Consider `CCN1CC(CCN2CCOCC2)C(c2ccccc2)(c2ccccc2)C1=O` (stereo not drawn), for which the Potency entry was “inactive”.

In the case of `CC(=O)Oc1cc(C(C)C)c(OCCN(C)C)cc1C`, the Potency is 5.12 µM (active).

In the case of `CCCCN1C[C@H](O)[C@@H](O)[C@H](O)[C@H]1CO`, the Potency result is “inactive”.

Take `Cc1c(N)cccc1N`: the Potency was 23 µM (active).

Take `O=c1[nH]c(=O)n([C@H]2C[C@H](O)[C@@H](CO)O2)cc1C(F)(F)F`: the Potency entry was “inactive”.

Regarding `Cc1onc(-c2ccccc2)c1C(=O)Cl`, the Potency result is “inactive”.

In the case of `CC(Oc1c(Cl)cccc1Cl)C1=NCCN1` (stereo not drawn), the Potency was 12.9 µM (active).

As for `Cc1c[nH]c(=S)[nH]c1=O`, the Potency is 63.5 µM (active).

On to `C[C@]12CCC(=O)C=C1CC[C@@H]1[C@@H]2CC[C@@]2(C)[C@H]1CC[C@]2(O)C(=O)CO`, for which the Potency entry was “inactive”.

Turning to `CN1[C@@H]2CC[C@H]1CC(OC(=O)c1c[nH]c3ccccc13)C2` (stereo partly drawn), the Potency result is “inactive”.

For `Cc1ccc([N+](=O)[O-])c(N)c1`, the Potency was 24.6 µM (active).

In a further test the target is Voltage-gated inwardly rectifying potassium channel KCNH2 (Homo sapiens) (UniProt Q12809). The experiment in a line: Human Ether-a-go-go-Related Gene (hERG) channel small molecule antagonists: fluorescence cell-based qHTS assay (AID 1671200).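 On activity change, negative = inhibition: hERG-expressing U2OS cells given a thallium stimulus after FluxOR II dye loading.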 To be noted: hERG-U2OS cells, FluxOR thallium flux fluorescence; series mostly up to 76.8 µM. The procedure, abridged: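 Fluorescence at 540 nm emission (480 nm excitation) was recorded kinetically for 2 min at 1-second intervals once the thallium-containing stimulus reached cells previously loaded with FluxOR II dye.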
Voltage-gated inwardly rectifying potassium channel KCNH2 (Homo sapiens), sequence (Q12809 whole entry, looked up): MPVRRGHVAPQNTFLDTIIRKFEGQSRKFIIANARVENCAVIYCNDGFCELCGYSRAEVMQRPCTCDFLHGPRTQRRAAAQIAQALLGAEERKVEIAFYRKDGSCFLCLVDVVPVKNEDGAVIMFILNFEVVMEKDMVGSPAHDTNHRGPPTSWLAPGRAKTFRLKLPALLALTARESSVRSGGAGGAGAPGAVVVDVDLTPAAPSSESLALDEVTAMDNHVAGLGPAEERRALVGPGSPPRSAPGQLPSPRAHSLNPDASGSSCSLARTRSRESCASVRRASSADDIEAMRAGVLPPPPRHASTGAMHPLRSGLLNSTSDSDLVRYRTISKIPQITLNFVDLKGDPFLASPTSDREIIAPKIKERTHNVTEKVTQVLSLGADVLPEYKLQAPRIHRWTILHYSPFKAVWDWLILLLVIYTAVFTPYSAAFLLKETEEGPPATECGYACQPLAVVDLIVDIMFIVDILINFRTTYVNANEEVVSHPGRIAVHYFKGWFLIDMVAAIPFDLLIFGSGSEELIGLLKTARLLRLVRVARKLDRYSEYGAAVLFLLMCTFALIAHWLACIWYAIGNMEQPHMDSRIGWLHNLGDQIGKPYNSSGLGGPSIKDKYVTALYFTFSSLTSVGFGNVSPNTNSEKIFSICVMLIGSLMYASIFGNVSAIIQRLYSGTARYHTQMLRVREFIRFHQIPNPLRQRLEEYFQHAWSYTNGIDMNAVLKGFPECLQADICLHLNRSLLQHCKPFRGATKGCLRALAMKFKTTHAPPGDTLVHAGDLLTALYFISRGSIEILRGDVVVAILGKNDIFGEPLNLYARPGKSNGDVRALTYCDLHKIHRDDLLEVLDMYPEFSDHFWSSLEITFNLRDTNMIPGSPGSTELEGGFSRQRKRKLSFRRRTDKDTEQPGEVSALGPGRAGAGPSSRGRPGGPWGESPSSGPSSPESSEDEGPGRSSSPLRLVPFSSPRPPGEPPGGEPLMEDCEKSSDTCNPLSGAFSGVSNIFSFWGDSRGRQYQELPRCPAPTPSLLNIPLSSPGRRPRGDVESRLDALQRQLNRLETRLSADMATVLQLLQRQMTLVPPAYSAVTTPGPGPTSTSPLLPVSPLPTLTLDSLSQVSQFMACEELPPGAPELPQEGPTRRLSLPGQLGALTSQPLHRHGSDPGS
Background: hERG is a cardiac potassium channel; its block is linked to QT prolongation.
`CC(C)C[C@H](NC(=O)OCC1c2ccccc2-c2ccccc21)C(=O)O`: the Potency result is “inactive”.

On to `CC1=C(CC(=O)O)c2cc(F)ccc2/C1=C\c1ccc(S(C)(=O)=O)cc1`, for which the Potency entry is “inactive”.

For the molecule `COc1ccccc1OCC(O)COC(N)=O` (stereo not drawn), the Potency result was “inactive”.

On to `CC1(C)C(=O)N(Cl)C(=O)N1Br`, for which the Potency entry is “inactive”.

Consider `COc1ccc(S(=O)(=O)Nc2nnc(CC(C)C)s2)cc1`, for which the Potency entry was “inactive”.

As to `CCCCNc1cc(C(=O)O)cc(S(N)(=O)=O)c1Oc1ccccc1`, the Potency entry was “inactive”.

For `O=c1[nH]cnc2c1ncn2[C@@H]1O[C@H](CO)[C@@H](O)[C@H]1O`, the Potency result is “inactive”.

Regarding `NC(Cc1ccc(F)cc1)C(=O)O` (stereo not drawn), the activity change, negative = inhibition is 3.14% [at 6.97 µM] (inactive).

With `CC1(O)CSC(C)(O)CS1` (stereo not drawn), the Potency entry is “inactive”.

`CC(=O)N[C@@H](CC(C)C)C(=O)O`: the Potency result was “inactive”.

Consider `OCCN(CCO)c1ccccc1`, for which the Potency entry is “inactive”.

Consider `CN(CCCN1c2ccccc2CCc2ccccc21)CC(=O)c1ccc(Cl)cc1`, for which the Potency entry was “inactive”.

Turning to `CN1C(=O)CC(c2ccccc2)C1=O` (stereo not drawn), the Potency result was “inactive”.

Take `CCCNC(C)(C)COC(=O)c1ccccc1`: the Potency entry was “inactive”.

As to `c1ccc(CN(CC2=NCCN2)c2ccccc2)cc1`, the Potency was 19 µM (active).

Consider `O=C(O)c1ccccc1Nc1cc(Cl)ccc1C(=O)O`, for which the activity change, negative = inhibition was 6.42% [at 15.8 µM] (inactive).

As for `CCN1CC(CCN2CCOCC2)C(c2ccccc2)(c2ccccc2)C1=O` (stereo not drawn), the Potency entry is “inactive”.

In the case of `CC(=O)Oc1cc(C(C)C)c(OCCN(C)C)cc1C`, the Potency result is “inactive”.

Turning to `CCCCOc1cc(C(=O)NCCN(CC)CC)c2ccccc2n1`, the Potency is 5.35 µM (active).

As to `C=CCc1cc(OC)c(O)c(C(=O)NCCO)c1`, the Potency result was “inactive”.

Take `CCCCN1C[C@H](O)[C@@H](O)[C@H](O)[C@H]1CO`: the Potency result was “inactive”.

Consider `Cc1c(N)cccc1N`, for which the Potency entry was “inactive”.

Take `O=c1[nH]c(=O)n([C@H]2C[C@H](O)[C@@H](CO)O2)cc1C(F)(F)F`: the Potency result is “inactive”.

`Cc1onc(-c2ccccc2)c1C(=O)Cl`: the Potency entry is “inactive”.

In the case of `C=O`, the Potency result was “inactive”.

Consider `O=C1CCC(C2CCCCC2)CC1`, for which the Potency entry was “inactive”.

Consider `CC(Oc1c(Cl)cccc1Cl)C1=NCCN1` (stereo not drawn), for which the Potency entry was “inactive”.

For `Cc1c[nH]c(=S)[nH]c1=O`, the Potency result is “inactive”.

For `C[C@@H](N)C(=O)O`, the Potency entry is “inactive”.

`C1CCOC1`: the Potency result is “inactive”.

Take `CC(C)NCC(O)COc1ccc(CCOCC2CC2)cc1` (stereo not drawn): the Potency result is “inactive”.

As for `CN1[C@@H]2CC[C@H]1CC(OC(=O)c1c[nH]c3ccccc13)C2` (stereo partly drawn), the Potency is 19 µM (active).

`CC(C)Nc1nc(N)nc(Cl)n1`: the Potency entry was “inactive”.

Take `CC(CNC1CCCCC1)OC(=O)c1ccccc1` (stereo not drawn): the Potency result was “inactive”.
